{"source": "PubChem BioAssay AID977611", "origin": "cited, not measured here", "test": "PubChem AID 977611", "settings": "PDB protein-ligand complexes, literature Kd", "note": "Out of some 3,900 compounds screened, about 3,900 (100%) were called active. No cut-off is given here; in the data, nearly all actives have Kd up to about 4200 µM. So high a share suggests a set chosen from earlier hits. Some of the results follow. Starred links: 1 amine or outer side, 2 acyl side, 3 side chain; linkers in the order of their positions; H or OH if unused. *1 amine or outer side, *2 acyl side, *3 side chain or, on linkers, in order; H or OH if unused. Where a SMILES comes first, the peptide text is derived from it. Non-standard residues stand in square brackets, D forms with d. Residues, ends and D or L forms follow the SMILES beside them. Peptide text beside a SMILES is read from it. [ ]: non-standard residue; d: D form. X1 = O=C([C@H](Cc1ccc(O[P+](O)(O)O)cc1)N[*:1])[*:2]"}
{"compound": "CC(C)C[C@H](NC(=O)[C@H](Cc1ccccc1)NC(=O)[C@@H]1CCCN1C(=O)[C@@H](NC(=O)[C@H](CC(C)C)NC(=O)[C@H](CO)NC(=O)[C@H](Cc1c[nH]cn1)NC(=O)[C@H](Cc1c[nH]c2ccccc12)NC(=O)[C@@H]1CCCN1C(=O)[C@H](Cc1ccccc1)NC(=O)[C@@H](N)C(C)C)C(C)C)C(=O)N[C@@H](C)C(=O)N1CCC[C@H]1C(=O)N[C@@H](CO)C(=O)N[C@@H](CCC(N)=O)C(=O)O", "note": "(H-VFPWHSLVPFLAPSQ-OH)", "values": [{"measurement": "Kd", "setting": "protein: Ataxin-1, PDB entry 2m41", "value": "8 µM (active)"}]}
{"compound": "H-DWDFLPP-NH2", "values": [{"measurement": "Kd", "setting": "protein: Gamma-aminobutyric acid receptor-associated protein, PDB entry 3dow", "value": "11.5 µM (active)"}]}
{"compound": "C=CCO[C@]1(C(=O)O)C[C@@H](O[C@]2(C(=O)O)C[C@@H](O)[C@@H](O)[C@@H]([C@H](O)CO[C@]3(C(=O)O)C[C@@H](O)[C@@H](O)[C@@H]([C@H](O)CO)O3)O2)[C@@H](O)[C@@H]([C@H](O)CO)O1", "values": [{"measurement": "Kd", "setting": "protein: antigen binding fragment of mAb S25-26, PDB entry 4m7j", "value": "0.781 µM (active)"}]}
{"compound": "CC(C)[C@H](NC(=O)[C@H](CCC(=O)O)NC(=O)[C@@H](NC(=O)[C@@H](N)CC(=O)O)[C@@H](C)O)C(=O)N[C@@H](Cc1ccc(O)cc1)C(=O)N[C@@H](CCC(=O)O)C(=O)N[C@@H](CO)C(=O)N1CCC[C@H]1C(=O)N[C@@H](Cc1ccc(O[P+](O)(O)O)cc1)C(=O)N[C@@H](C)C(=O)N[C@@H](CC(=O)O)C(=O)N1CCC[C@H]1C(=O)N[C@@H](CCC(=O)O)C(=O)O", "note": "(H-DTEVYESP[X1]ADPE-OH)", "values": [{"measurement": "Kd", "setting": "protein: Proto-oncogene vav, PDB entry 2mc1", "value": "71 µM (active)"}]}
{"compound": "CC(=O)N[C@@H](CC(=O)O)C(=O)N[C@H](C(=O)N[C@@H](CCC(=O)O)C(=O)N[C@H](C(=O)N[C@@H](Cc1ccc(O[P+](O)(O)O)cc1)C(=O)N[C@@H](CCC(=O)O)C(=O)N[C@@H](CO)C(=O)N1CCC[C@H]1C(=O)N[C@@H](Cc1ccc(O[P+](O)(O)O)cc1)C(=O)N[C@@H](C)C(=O)N[C@@H](CC(=O)O)C(=O)N1CCC[C@H]1C(=O)N[C@@H](CCC(=O)O)C(N)=O)C(C)C)[C@@H](C)O", "note": "(Ac-DTEV[X1]ESP[X1]ADPE-NH2)", "values": [{"measurement": "Kd", "setting": "protein: C-termainl SH2 domain from phospholipase C-gamma-1 comprising residues 663-759( PLC?), PDB entry 2fci", "value": "0.07 µM (active)"}]}
{"compound": "O=C(Nc1ccc(-c2nn[nH]n2)cc1Cc1ccccc1)c1cccc(CC2CCCCC2)n1", "values": [{"measurement": "Kd", "setting": "protein: KSHV Protease, PDB entry 4p3h", "value": "1 µM (active)"}]}
{"compound": "CN(C)c1cc[n+](Cc2ccc(CCc3ccccc3)cc2)cc1", "values": [{"measurement": "Kd", "setting": "protein: Human choline kinase a1, PDB entry 4cga", "value": "0.4 µM (active)"}]}
{"compound": "CN(C)c1cc[n+](Cc2ccc(-c3ccc(Cn4cnc(=N)c5[nH]cnc54)cc3)cc2)cc1", "values": [{"measurement": "Kd", "setting": "protein: CHOLINE KINASE ALPHA, PDB entry 4br3", "value": "1.9 µM (active)"}]}
{"compound": "CN(C)c1cc[n+](Cc2ccc(-c3ccccc3)cc2)cc1", "values": [{"measurement": "Kd", "setting": "protein: Human choline kinase a1, PDB entry 4cg9", "value": "0.62 µM (active)"}]}
{"compound": "CN(C)c1cc[n+](Cc2ccc(CCCCc3ccc(CN4C=CC(N(C)c5ccc(Cl)cc5)C=C4)cc3)cc2)cc1", "values": [{"measurement": "Kd", "setting": "protein: Human choline kinase a1, PDB entry 4cg8", "value": "0.11 µM (active)"}]}
{"compound": "CC(=O)N[C@H]1[C@H](O[C@@H]2[C@@H](O)[C@@H](O)O[C@H](CO)[C@@H]2O[C@H]2O[C@H](CO[C@@H]3O[C@@H](C)[C@H](O)[C@@H](O)[C@H]3O)[C@@H](O)[C@H](O)[C@H]2O)O[C@H](CO)[C@@H](O)[C@@H]1O", "values": [{"measurement": "Kd", "setting": "protein: TAIL SPIKE PROTEIN(D339N mutant), PDB entry 2x6x", "value": "210 µM (active)"}]}
{"compound": "CC(=O)N[C@H]1[C@H](O[C@H]2[C@H](O)[C@@H](O)[C@H](O[C@H]3[C@H](O)[C@@H](CO)OC[C@@H]3NC(C)=O)O[C@@H]2C(=O)O)O[C@H](CO)[C@@H](O)[C@@H]1O[C@@H]1O[C@H](C(=O)O)[C@@H](O)[C@H](O)[C@H]1O", "values": [{"measurement": "Kd", "setting": "protein: murine cd44 hyaluronan binding domain, PDB entry 4mrd", "value": "428 µM (active)"}]}
{"compound": "CC(=O)N[C@@H]1[C@@H](O[C@H]2O[C@H](CO)[C@H](O[C@H]3O[C@H](CO[C@@H]4O[C@@H](C)[C@H](O)[C@@H](O)[C@H]4O)[C@@H](O)[C@H](O)[C@H]3O)[C@H](O[C@@H]3O[C@H](CO)[C@@H](O)[C@H](O)[C@H]3NC(C)=O)[C@H]2O)[C@H](O)[C@@H](CO[C@H]2O[C@H](CO)[C@@H](O)[C@H](O)[C@H]2O)O[C@H]1O", "values": [{"measurement": "Kd", "setting": "protein: TAIL SPIKE PROTEIN(D339A mutant), PDB entry 2x6y", "value": "26 µM (active)"}, {"measurement": "Kd", "setting": "protein: TAIL SPIKE PROTEIN, PDB entry 2x85", "value": "129 µM (active)"}]}
{"compound": "CC(=O)N[C@@H]1[C@@H](O[C@H]2O[C@H](CO)[C@H](O[C@H]3O[C@H](CO[C@@H]4O[C@@H](C)[C@H](O)[C@@H](O)[C@H]4O)[C@@H](O)[C@H](O)[C@H]3O)[C@H](O[C@@H]3O[C@H](CO)[C@@H](O)[C@H](O)[C@H]3NC(C)=O)[C@H]2O)[C@H](O)[C@@H](CO[C@H]2O[C@H](CO)[C@@H](O)[C@H](O)[C@H]2O)O[C@@H]1O", "values": [{"measurement": "Kd", "setting": "protein: TAIL SPIKE PROTEIN(E372Q mutant), PDB entry 2x6w", "value": "0.079 µM (active)"}]}
{"compound": "CC(=O)N[C@H]1[C@H](O[C@@H]2[C@H](O[C@]3(C(=O)O)C[C@H](O)[C@@H](NC(C)=O)[C@H]([C@H](O)[C@H](O)CO)O3)[C@@H](O)[C@H](O[C@H]3[C@H](O)[C@@H](O)[C@H](O)O[C@@H]3CO)O[C@@H]2CO)O[C@H](CO)[C@H](O)[C@@H]1O[C@@H]1O[C@H](CO)[C@H](O)[C@H](O)[C@H]1O", "values": [{"measurement": "Kd", "setting": "protein: ECXA, PDB entry 4l6t", "value": "0.032 µM (active)"}]}
{"compound": "CC(=O)N[C@@H]1[C@@H](O)[C@H](O[C@@H]2O[C@H](CO)[C@@H](O[C@@H]3O[C@H](CO[C@H]4O[C@H](CO)[C@@H](O)[C@H](O)[C@@H]4O[C@@H]4O[C@H](CO)[C@@H](O)[C@H](O)[C@H]4NC(C)=O)[C@@H](O)[C@H](O[C@H]4O[C@H](CO)[C@@H](O)[C@H](O)[C@@H]4O[C@@H]4O[C@H](CO)[C@@H](O)[C@H](O)[C@H]4NC(C)=O)[C@@H]3O)[C@H](O)[C@H]2NC(C)=O)[C@@H](CO)O[C@H]1NC(=O)C[C@H](N)C(=O)O", "values": [{"measurement": "Kd", "setting": "protein: LECTIN, PDB entry 3zyr", "value": "4.6 µM (active)"}]}
{"compound": "Nc1c(I)c(C(=O)O)c(I)c(C(=O)O)c1I", "values": [{"measurement": "Kd", "setting": "protein: EXTRACELLULAR PROTEIN 6, PDB entry 4b9h", "value": "4.5 µM (active)"}]}
{"compound": "NCCCCNCCCN", "values": [{"measurement": "Kd", "setting": "protein: Phospholipase A2 VRV-PL-VIIIa, PDB entry 4qf8", "value": "0.031 µM (active)"}]}
{"compound": "N/C=C/CCNCCCN", "values": [{"measurement": "Kd", "setting": "protein: Putrescine-binding periplasmic protein (S38T, D39E, S87Y, A182D, D247S, F276W, L348Q mutation), PDB entry 4jdf", "value": "6400 µM (active)"}]}
{"compound": "COc1ccc2c(CC(=O)O)coc2c1", "values": [{"measurement": "Kd", "setting": "protein: Pantothenate synthetase (T2A, E77G mutation), PDB entry 4ddh", "value": "500 µM (active)"}]}
{"compound": "NC1NC(=O)c2c(CCc3ccc(C(=O)N[C@@H](CCC(=O)O)C(=O)O)cc3)c[nH]c2N1", "note": "(stereo partly specified)", "values": [{"measurement": "Kd", "setting": "protein: Folate receptor beta, PDB entry 4kn2", "value": "0.054 µM (active)"}]}
{"compound": "NC1NC(=O)c2nc(CNc3ccc(C(=O)N[C@@H](CCC(=O)O)C(=O)O)cc3)cnc2N1", "note": "(stereo partly specified)", "values": [{"measurement": "Kd", "setting": "protein: Folate receptor alpha, PDB entry 4lrh", "value": "0.00019 µM (active)"}, {"measurement": "Kd", "setting": "protein: Folate receptor beta, PDB entry 4kmz", "value": "0.0027 µM (active)"}]}
{"compound": "Nc1nc(N)c2nc(CNc3ccc(C(=O)N[C@@H](CCC(=O)O)C(=O)O)cc3)cnc2n1", "values": [{"measurement": "Kd", "setting": "protein: Folate receptor beta, PDB entry 4kn1", "value": "0.144 µM (active)"}]}
{"compound": "N[C@H](CNc1nc(-c2ccncc2)nc2sc3c(c12)CCCC3)Cc1ccccc1", "values": [{"measurement": "Kd", "setting": "protein: PROTEIN KINASE C IOTA TYPE, PDB entry 3zh8", "value": "0.341 µM (active)"}]}
